From PubChem BioAssay (NCATS) come the findings set out here.

Values without a mark were called inactive. Records with an inconclusive call do not appear. Active and inactive are the calls of the source. Unless noted, calls follow the shape of the dose curve; as a rule, active = well fitted curve in either direction with a large enough effect (not every such curve was filed as active); inconclusive = small, poorly fitted or top-dose-only effect, or another doubt; inactive = flat fitted curve, though single readings scatter.

Experiment [1] has as its target Lysosomal acid glucosylceramidase (Homo sapiens) (UniProt P04062). As to the kind of experiment: Glucocerebrosidase-p2 (AID 348; in the data active = potency below about 10 µM; also: potency is read from the fitted curve at half-maximal effect). Conditions: purified GBA, blue fluorogenic substrate, 40 min. In short, it runs like this: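 Normal human glucocerebrosidase (0.2 nM) with blue fluorogenic substrate (80 uM final) in citrate/phosphate pH 5.9 with 10mM sodium taurocholate, 0.01% tween-20; 40 min RT, NaOH/glycine stop; fluorescence Ex 365/Em 440; AC50 from a titration from 0.6 nM upwards.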

A short description of experiment [2]: AP1 Signaling Pathway (AID 357). Also: % is scaled to controls: 0 for no effect and ±100 for the full control effect. Conditions: ME-180 AP-1-bla reporter, EGF-induced, beta-lactamase ratio, 5 h; at 7.69 µM (top of the series) unless noted. In short, it runs like this: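 Modulation of EGF-driven AP-1 transcription was assessed with a beta-lactamase reporter in ME-180 cells. Compound and EC50 EGF were co-incubated 5 hours at 37 °C before 2.5-hour CCF4 loading at room temperature and dual-emission reading.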

A short description of experiment [3]: NFAT Signaling Pathway (AID 444).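 Also: carbachol stimulus at about its EC50 of 1 µM final; % is scaled to controls: 0 for no effect and ±100 for the full control effect.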 Conditions: Jurkat NFAT-bla M1, carbachol, beta-lactamase ratio, 5 h; at 7.69 µM (top of the series) unless noted. In short, it runs like this:
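Jurkat cells carrying an NFAT-driven β-lactamase reporter and co-transfected muscarinic M1 receptor were treated with compound plus carbachol (1 uM final, an EC50 level) for 5 h at 37 °C. CCF4 loading followed for 1 h at RT; 460/530 nm ratio gave %activity.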

Experiment [4] in a line: Stat Signaling Pathway (AID 446).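 Also: ME-180 cervical cancer cells given 40 pM IL-6 alongside compound; SIE-controlled beta-lactamase reporter measured as 460/530 nm FRET emission ratio; % is scaled to controls: 0 for no effect and ±100 for the full control effect.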 The conditions noted are these: ME-180 SIE beta-lactamase reporter, IL-6 stimulated, 5 h; at 7.69 µM (top of the series) unless noted. Summed up: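 Emission at 460 and 530 nm (excitation 405 nm) reports SIE-controlled beta-lactamase in ME-180 cells. Cells received compound with 40 pM IL-6 for 5 hrs at 37 C; data scaled between 300 pM IL-6 and 125 nM JAK-inhibitor controls.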

For experiment [5], the target named is Glucocorticoid receptor (Homo sapiens) (UniProt P04150). Briefly: GR-GFP Redistribution (AID 450;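 active = compounds whose dose series gives a full or clear partial fitted curve of increased nuclear translocation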; also: potency is read from the fitted curve at half-maximal effect). The conditions noted are these: U2OS GR-GFP nuclear translocation, laser cytometry, 2 h.
Sequence of Glucocorticoid receptor (Homo sapiens) (P04150 whole entry, looked up): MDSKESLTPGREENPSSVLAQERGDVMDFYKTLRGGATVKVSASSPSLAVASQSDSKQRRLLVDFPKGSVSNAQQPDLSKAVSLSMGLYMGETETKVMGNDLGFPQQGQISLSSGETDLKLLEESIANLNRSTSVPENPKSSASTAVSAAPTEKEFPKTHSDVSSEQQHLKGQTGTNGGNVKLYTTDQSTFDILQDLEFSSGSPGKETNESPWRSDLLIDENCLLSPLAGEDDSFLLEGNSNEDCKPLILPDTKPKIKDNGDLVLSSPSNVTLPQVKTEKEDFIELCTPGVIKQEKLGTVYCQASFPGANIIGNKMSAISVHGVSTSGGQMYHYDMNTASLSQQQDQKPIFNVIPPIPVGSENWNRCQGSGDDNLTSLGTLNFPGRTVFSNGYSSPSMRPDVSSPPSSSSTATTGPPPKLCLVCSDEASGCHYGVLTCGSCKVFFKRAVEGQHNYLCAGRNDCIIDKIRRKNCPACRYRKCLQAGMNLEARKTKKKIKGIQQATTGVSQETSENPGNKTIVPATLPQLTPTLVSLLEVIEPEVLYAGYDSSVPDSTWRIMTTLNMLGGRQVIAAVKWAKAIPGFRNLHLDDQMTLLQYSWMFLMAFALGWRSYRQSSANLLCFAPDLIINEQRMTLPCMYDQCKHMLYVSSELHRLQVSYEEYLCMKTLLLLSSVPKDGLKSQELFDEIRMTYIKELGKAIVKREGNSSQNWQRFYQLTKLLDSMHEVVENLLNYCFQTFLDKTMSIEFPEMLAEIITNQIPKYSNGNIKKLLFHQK
For experiment [6] the target is unchanged. Briefly: GR-EFC Redistribution (AID 451; calls by dose curve; also: potency is read from the fitted curve at half-maximal effect). Conditions: CHO-K1 GR-EFC translocation, beta-gal luminescence, 2 h. Summed up:
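CHO-K1 cells stably expressing nuclear-localized β-gal enzyme acceptor and GR fused C-terminally to the enzyme donor fragment; ligand-driven nuclear translocation restores β-gal by complementation. Compounds titrated up to 46 uM final, 2 h at 37 °C; luminescence read.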

The target of experiment [7] is Mitogen-activated protein kinase 10 (Mus musculus) (UniProt Q61831). As to the kind of experiment: JNK3 AlphaScreen Assay (AID 530).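 Also: kinase came from lysate of stimulated human HepG2 cells; % is scaled to controls: 0 for no effect and ±100 for the full control effect.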 The conditions noted are these: JNK3 lysate, c-Jun phosphorylation; series mostly up to 11.4 µM. In short, it runs like this: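 Biotinylated GST-cJun(1-79) served as substrate for JNK3 in HepG2 lysates stimulated with IL-1beta and TNF-alpha. ATP was 10 uM final, pH 7.6. Ser73 phosphorylation was quantified by AlphaScreen (680 nm excitation).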

Experiment [8] concerns the target 3',5'-cyclic-AMP phosphodiesterase 4B (Homo sapiens) (UniProt Q07343). As to the kind of experiment: qHTS Assay for Inhibitors of PDE-IV (AID 607; active = well fitted activation curve with a large enough effect in the main read-out, with a control signal flat, not every such curve was filed as active; also: % of control where 0% means no effect). Conditions: HEK293 ACTOne CNG channel cells, membrane potential fluorescence; series mostly up to 22.9 µM. In short, it runs like this: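 The readout is membrane depolarisation from a cAMP-sensing CNG channel, detected with a potential dye at ex 535/em 590. Cells were HEK293-derived (endogenous PDE-IV) at 1000 cells/well, titrated up to 22.9 uM final.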
In general terms: In qHTS, concentration-response curves come from the screen itself.

In experiment [9] the target is Cytochrome P450 3A4 (Homo sapiens) (UniProt P08684). As to the kind of experiment: qHTS Assay for Inhibitors and Substrates of Cytochrome P450 3A4 (AID 884; active = well fitted curve in the direction sought with a large enough effect; an effect the other way counts as inactive or inconclusive; also: % is scaled to controls: 0 for no effect and ±100 for the full control effect; nearly all actives have a fitted effect of over 50% in size). The conditions noted are these: recombinant CYP3A4, Luciferin-PPXE luminescence; series mostly up to 57.1 µM. In short, it runs like this: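 Luminescent readout of luciferin produced by CYP3A4 (20 nM) dealkylation of Luciferin-PPXE, 25 uM (its KM). NADPH-driven reaction ran 60 min at RT after 10 min compound preincubation; data scaled to 57 uM ketoconazole as 100% inhibition.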
Sequence of Cytochrome P450 3A4 (Homo sapiens) (P08684 whole entry, looked up): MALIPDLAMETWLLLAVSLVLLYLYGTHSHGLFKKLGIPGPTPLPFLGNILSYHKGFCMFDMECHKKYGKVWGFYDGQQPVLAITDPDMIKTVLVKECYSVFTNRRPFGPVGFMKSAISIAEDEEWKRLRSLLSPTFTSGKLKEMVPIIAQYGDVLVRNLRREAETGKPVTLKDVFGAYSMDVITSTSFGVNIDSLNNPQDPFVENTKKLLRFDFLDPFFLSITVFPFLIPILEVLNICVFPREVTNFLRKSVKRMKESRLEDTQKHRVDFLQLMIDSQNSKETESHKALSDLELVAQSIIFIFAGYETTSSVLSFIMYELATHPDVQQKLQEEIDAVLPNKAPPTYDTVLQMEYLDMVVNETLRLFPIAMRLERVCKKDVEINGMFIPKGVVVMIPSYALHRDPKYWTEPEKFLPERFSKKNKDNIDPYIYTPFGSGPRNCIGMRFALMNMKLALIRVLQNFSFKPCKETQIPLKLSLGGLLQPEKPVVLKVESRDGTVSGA

The target in experiment [10] is Cytochrome P450 2C19 (Homo sapiens) (UniProt P33261). Briefly: qHTS Assay for Inhibitors and Substrates of Cytochrome P450 2C19 (AID 899; active = well fitted curve in the direction sought with a large enough effect; an effect the other way counts as inactive or inconclusive; also: nearly all actives have a fitted effect of over 60% in size; also: potency is read from the fitted curve at half-maximal effect). The conditions noted are these: recombinant CYP2C19, luciferin-H EGE luminescence; series mostly up to 11.4 µM. In short, it runs like this: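 In 50mM KPO4, the reaction held 5nM enzyme and KM-level (10uM) Luciferin-H EGE; it ran 60 min at 37C after NADPH regeneration and a 10 min compound preincubation. Luminescence values were scaled to 57uM ketoconazole as complete inhibition.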
Sequence of Cytochrome P450 2C19 (Homo sapiens) (P33261 whole entry, looked up): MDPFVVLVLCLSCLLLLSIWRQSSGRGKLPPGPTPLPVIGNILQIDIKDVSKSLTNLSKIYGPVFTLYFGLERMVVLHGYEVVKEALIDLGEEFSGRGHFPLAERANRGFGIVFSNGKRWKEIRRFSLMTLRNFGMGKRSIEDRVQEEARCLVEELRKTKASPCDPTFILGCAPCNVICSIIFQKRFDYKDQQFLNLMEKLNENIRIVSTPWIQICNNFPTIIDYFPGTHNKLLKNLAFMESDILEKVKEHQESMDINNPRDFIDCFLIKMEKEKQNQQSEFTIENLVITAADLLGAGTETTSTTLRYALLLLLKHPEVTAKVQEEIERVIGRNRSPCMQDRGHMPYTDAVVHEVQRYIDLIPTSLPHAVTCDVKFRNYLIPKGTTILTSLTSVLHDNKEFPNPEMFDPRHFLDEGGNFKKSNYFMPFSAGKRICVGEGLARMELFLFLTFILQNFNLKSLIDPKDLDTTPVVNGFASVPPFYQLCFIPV

Experiment [11] addresses Cytochrome P450 3A4 (Homo sapiens) (UniProt P08684). Briefly: qHTS Assay for Activators of Cytochrome P450 3A4 (AID 885; active = well fitted curve in the direction sought with a large enough effect; an effect the other way counts as inactive or inconclusive; also: nearly all actives have a fitted effect of over 65% in size). The conditions noted are these: recombinant CYP3A4, Luciferin-PPXE luminescence, 60 min; series mostly up to 11.4 µM. In short, it runs like this:
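Activators are scored by enhanced luminescence from CYP3A4 conversion of luciferin-PPXE (25uM, equal to KM) to luciferin, after 60 min at RT with an NADPH-regenerating system.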

Experiment [12] concerns the target Cytochrome P450 2D6 (Homo sapiens) (UniProt P10635). As to the kind of experiment: qHTS Assay for Inhibitors and Substrates of Cytochrome P450 2D6 (AID 891; active = well fitted curve in the direction sought with a large enough effect; an effect the other way counts as inactive or inconclusive; also: nearly all actives have a fitted effect of over 60% in size; also: potency is read from the fitted curve at half-maximal effect). Conditions: recombinant CYP2D6, luciferin-ME EGE luminescence; series mostly up to 11.4 µM. In short, it runs like this:
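Luminescent read-out of luciferin formed by 5 nM human CYP2D6 demethylating 30 uM Luciferin-ME EGE (Km level) over 60 min at room temperature after NADPH regeneration addition. Data normalized to full inhibition by 1.43 uM quinidine.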

The nature of experiment [13]: qHTS Assay for Identification of Small Molecule Agonists for Hypoxia Response Element Signaling Pathway (AID 914; active = well fitted activation curve with a large enough effect in the signal ratio, with a control signal flat, not every such curve was filed as active; the % refers to the signal ratio; also: % of control where 0% means no effect). Conditions: ME-180 (cervical carcinoma) HRE-bla reporter, beta-lactamase ratio, CoCl2, 17 h; activation: stronger effect = higher value. Summed up:
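qHTS titration; ME-180 HRE-bla cells; EC50 CoCl2 co-treatment, 17 h at 37 degrees Celsius; CCF4 dye, ex 405nm, em 460nm and 530nm; %Activity from ratio; AC50.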

Sequence of Lysosomal acid glucosylceramidase (Homo sapiens) (P04062 whole entry, looked up): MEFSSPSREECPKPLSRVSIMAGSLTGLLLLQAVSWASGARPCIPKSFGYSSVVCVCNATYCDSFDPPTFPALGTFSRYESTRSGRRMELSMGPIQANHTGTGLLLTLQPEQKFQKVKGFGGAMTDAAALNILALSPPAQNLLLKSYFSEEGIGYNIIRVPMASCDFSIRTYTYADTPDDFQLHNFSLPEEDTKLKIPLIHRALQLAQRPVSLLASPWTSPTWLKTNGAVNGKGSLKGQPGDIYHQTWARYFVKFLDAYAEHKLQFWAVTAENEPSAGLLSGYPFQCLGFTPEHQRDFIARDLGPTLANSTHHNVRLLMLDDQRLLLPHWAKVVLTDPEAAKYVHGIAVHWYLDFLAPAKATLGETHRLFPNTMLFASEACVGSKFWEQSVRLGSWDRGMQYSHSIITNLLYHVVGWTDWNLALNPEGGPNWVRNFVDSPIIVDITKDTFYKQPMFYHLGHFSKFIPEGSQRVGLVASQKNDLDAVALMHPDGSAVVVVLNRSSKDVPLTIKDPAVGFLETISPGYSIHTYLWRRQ
Sequence of 3',5'-cyclic-AMP phosphodiesterase 4B (Homo sapiens) (Q07343 whole entry, looked up): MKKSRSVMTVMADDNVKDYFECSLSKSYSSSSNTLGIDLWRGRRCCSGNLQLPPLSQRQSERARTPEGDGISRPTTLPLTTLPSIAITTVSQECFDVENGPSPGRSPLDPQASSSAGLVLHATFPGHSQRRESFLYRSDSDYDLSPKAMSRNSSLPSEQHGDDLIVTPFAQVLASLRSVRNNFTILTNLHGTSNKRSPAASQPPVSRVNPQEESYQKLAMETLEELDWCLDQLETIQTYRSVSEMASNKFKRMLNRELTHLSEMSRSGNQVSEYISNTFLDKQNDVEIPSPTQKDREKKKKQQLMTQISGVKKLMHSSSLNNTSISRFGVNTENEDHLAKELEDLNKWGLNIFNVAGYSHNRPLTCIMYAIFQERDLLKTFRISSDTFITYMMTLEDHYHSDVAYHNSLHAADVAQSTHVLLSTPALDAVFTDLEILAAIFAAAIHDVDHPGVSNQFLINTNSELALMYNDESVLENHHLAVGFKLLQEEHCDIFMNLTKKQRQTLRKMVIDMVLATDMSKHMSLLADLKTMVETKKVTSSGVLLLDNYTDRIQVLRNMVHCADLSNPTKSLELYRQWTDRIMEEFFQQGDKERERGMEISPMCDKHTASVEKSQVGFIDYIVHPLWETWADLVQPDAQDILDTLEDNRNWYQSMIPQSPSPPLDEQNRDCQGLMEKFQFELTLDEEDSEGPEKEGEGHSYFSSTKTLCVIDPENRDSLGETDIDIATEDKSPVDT
Sequence of Cytochrome P450 2D6 (Homo sapiens) (P10635 whole entry, looked up): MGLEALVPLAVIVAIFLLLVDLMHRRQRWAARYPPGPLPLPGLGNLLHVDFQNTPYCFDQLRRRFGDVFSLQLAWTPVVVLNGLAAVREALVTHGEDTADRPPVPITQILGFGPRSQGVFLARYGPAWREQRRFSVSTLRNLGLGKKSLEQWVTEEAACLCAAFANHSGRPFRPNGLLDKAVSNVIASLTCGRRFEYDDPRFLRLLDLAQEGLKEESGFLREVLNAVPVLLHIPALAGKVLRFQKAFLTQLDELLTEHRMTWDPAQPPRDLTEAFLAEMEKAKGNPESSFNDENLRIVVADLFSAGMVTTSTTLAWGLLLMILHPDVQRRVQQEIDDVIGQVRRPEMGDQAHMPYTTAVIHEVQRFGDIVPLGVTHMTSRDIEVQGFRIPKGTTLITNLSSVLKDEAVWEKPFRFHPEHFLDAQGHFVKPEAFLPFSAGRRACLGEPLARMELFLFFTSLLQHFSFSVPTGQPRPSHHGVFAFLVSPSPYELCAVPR

As to `CSc1nc2cc(S(=O)(=O)N3CCCCC3)ccc2s1`, the Potency in experiment [1] is more than 11.4 µM; in [5] it was more than 46 µM; in experiment [6], more than 9.22 µM; in experiment [10], 1.26 µM (active). The values for the activity change, negative = inhibition in [2], in experiment [3] and in experiment [9] were -19.7%, -0.492% and 50.1% [at 11.4 µM], respectively. Besides, in [4], the activity, negative = inhibition is -6.1%. In addition, the Potency entry in experiment [7] and in experiment [8] was “inactive” in each case.
Consider `C[C@H](C(=O)c1ccncc1)c1ccccn1`, for which the values for the Potency in experiment [1], in experiment [5] and in experiment [6] were more than 11.4 µM, more than 46 µM and more than 9.22 µM, respectively. Moreover, the activity change, negative = inhibition is 0.391% in experiment [2] and -8.81% in experiment [3]. Moreover, the activity, negative = inhibition in experiment [4] is 8.11%. The Potency result in experiment [7], in experiment [8] and in experiment [11] was “inactive” throughout.
As for `CN(C)Cc1c[nH]c2nc[nH]c(=O)c12`, the values for the Potency in experiment [1], in [5] and in experiment [6] were more than 11.4 µM, more than 46 µM and more than 9.22 µM, respectively. In addition, the activity change, negative = inhibition in experiment [2] was 1.16%; in [3], -5.56%. Besides, in experiment [4], the activity, negative = inhibition is 1.72%. In addition, the Potency entry in experiment [7], in [8] and in experiment [12] was “inactive” each time.
As to `CC(C)(C)c1ccc(O)c(CN(Cc2cc(C(C)(C)C)ccc2O)C2CCCCC2)c1`, the Potency in experiment [1] was more than 11.4 µM; in experiment [5], more than 46 µM; in experiment [6], more than 9.22 µM; in experiment [12], 0.501 µM (active); in experiment [10], 1.58 µM (active). Also, the activity change, negative = inhibition is 5.42% in [2] and -3.2% in experiment [3]. In addition, in experiment [4], the activity, negative = inhibition is 6.32%. The Potency result in [7] and in [8] was “inactive” throughout.
Consider `O=C(O)CC[C@@H](C(=O)O)N1C(=O)[C@@H]2[C@@H]3CC[C@H](C3)[C@@H]2C1=O`, for which the Potency is more than 11.4 µM in experiment [1], more than 46 µM in experiment [5] and more than 9.22 µM in experiment [6]. The activity change, negative = inhibition was 11.4% in experiment [2] and 3.45% in experiment [3]. In addition, the activity, negative = inhibition in experiment [4] was -17%. The Potency entry in [7], in experiment [8] and in experiment [10] was “inactive” each time.
Turning to `NS(=O)(=O)c1cc(C(=O)O)c(Cl)c([N+](=O)[O-])c1Cl`, the Potency in experiment [1] is more than 11.4 µM; in [5], more than 46 µM; in [6], more than 9.22 µM. Besides, the figures for the activity change, negative = inhibition in experiment [2] and in experiment [3] were 10.9% and 18.5%, respectively. Further, the activity, negative = inhibition in experiment [4] was 13.1%. Besides, the Potency entry in experiment [7], in experiment [8], in [12] and in experiment [10] was “inactive” in each case.
Regarding `OC[C@H](CCc1c[nH]c2ccccc12)c1c[nH]c2ccccc12`, the values for the Potency in [1], in [5] and in experiment [6] were more than 11.4 µM, more than 46 µM and more than 9.22 µM, respectively. Also, the activity change, negative = inhibition in experiment [2] is -11.6%; in experiment [3], 29.4%. In experiment [4], the activity, negative = inhibition is -1.35%. Further, the Potency entry in experiment [7] and in experiment [8] was “inactive” each time. Further, the activation in [13] was -29.3%.
Take `N#Cc1c(NC(=O)CCC(=O)O)ccc2ccccc12`: the values for the Potency in experiment [1], in experiment [5] and in [6] were more than 11.4 µM, more than 46 µM and more than 9.22 µM, respectively. Besides, the results for the activity change, negative = inhibition in experiment [2] and in [3] were -3.75% and 18.9%, respectively. Further, the activity, negative = inhibition in [4] is 4.61%. For the same molecule, the Potency entry in experiment [7], in experiment [8] and in experiment [10] was “inactive” each time. Further, the activation in experiment [13] was 3.84%.
In the case of `c1ccc(-c2nnn(CCN3CCCCC3)n2)cc1`, the Potency in experiment [1] was more than 11.4 µM; in experiment [5] it was more than 46 µM; in experiment [6], more than 9.22 µM; in experiment [10], 1.26 µM (active). For the same molecule, the activity change, negative = inhibition in experiment [2] was 10.5%; in [3] it was -5.15%. For the same molecule, the activity, negative = inhibition in [4] was 1.18%. In addition, the Potency entry in experiment [7] and in experiment [8] was “inactive” throughout. Also, the activation in experiment [13] is -4.81%.
For `CC(C)Cn1cnc2c(SCc3ccccn3)nc(N)nc21`, the figures for the Potency in [1], in experiment [5] and in [6] were more than 11.4 µM, more than 46 µM and more than 9.22 µM, respectively. Also, the figures for the activity change, negative = inhibition in experiment [2] and in experiment [3] were -13.7% and 8.93%, respectively. Further, the activity, negative = inhibition in [4] is -1.91%. For the same molecule, the Potency result in experiment [7] and in experiment [8] was “inactive” each time. In addition, the activation in experiment [13] was 13.1%.
For the molecule `NS(=O)(=O)c1ccc(NC(=O)Nc2ccccc2F)cc1`, the figures for the Potency in experiment [1], in experiment [5] and in experiment [6] were more than 11.4 µM, more than 46 µM and more than 9.22 µM, respectively. In addition, the activity change, negative = inhibition is -3.3% in [2] and 20.2% in experiment [3]. Besides, in experiment [4], the activity, negative = inhibition is 2.14%. Moreover, the Potency result in [7] and in experiment [8] was “inactive” throughout. Moreover, the activation in experiment [13] was 3.83%.
`NS(=O)(=O)c1nc(S(=O)(=O)O)c2[nH]cnc2n1`: the Potency in experiment [1] is more than 11.4 µM; in [5], more than 46 µM; in experiment [6], more than 9.22 µM. Also, the values for the activity change, negative = inhibition in [2] and in experiment [3] were 7.59% and 2.24%, respectively. For the same molecule, the activity, negative = inhibition in experiment [4] is 2.49%. The Potency entry in [7], in [8] and in [10] was “inactive” throughout.
